Reference: article PMC5700166

Assays:
[1] = molecular target: T1, GST-Nv-NF-kB (Ser allele) (Nematostella vectensis, UniProt A7UNT2 2-411); assay: protein-binding microarray (PBM); PBM: ~300 nM protein, 6 mM HEPES pH 7.8, 80 mM KCl, 0.5 mM EDTA, 0.5 mM EGTA, 6% glycerol, 35 ng/ul poly-dIdC, 1% milk, 1 h, room temperature; Ap Aiptasia and Nv Nematostella (sea anemones) / Co Capsaspora / Aq Amphimedon (sponge) / Dm Drosophila / Hu human; RHD is the Rel homology domain; high values mean tight binding; details: dsDNA, one strand shown
T1 sequence: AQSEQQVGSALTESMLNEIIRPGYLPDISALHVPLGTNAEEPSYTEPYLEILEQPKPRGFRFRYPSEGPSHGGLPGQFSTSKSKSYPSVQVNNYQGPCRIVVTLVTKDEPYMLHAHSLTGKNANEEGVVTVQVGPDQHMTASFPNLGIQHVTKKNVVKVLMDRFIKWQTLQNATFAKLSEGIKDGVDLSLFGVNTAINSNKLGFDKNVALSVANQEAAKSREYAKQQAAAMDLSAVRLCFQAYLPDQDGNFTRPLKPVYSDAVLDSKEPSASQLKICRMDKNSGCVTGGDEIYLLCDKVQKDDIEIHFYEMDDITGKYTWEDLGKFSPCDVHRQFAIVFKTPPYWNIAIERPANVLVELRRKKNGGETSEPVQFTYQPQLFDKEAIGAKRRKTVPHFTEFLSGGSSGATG

GST-Hu-p50 = GST-Hu-p50 (Homo sapiens, UniProt P19838 7-356); assay: as above; details: dsDNA, one strand shown
Sequence of GST-Hu-p50 (P19838 7-356): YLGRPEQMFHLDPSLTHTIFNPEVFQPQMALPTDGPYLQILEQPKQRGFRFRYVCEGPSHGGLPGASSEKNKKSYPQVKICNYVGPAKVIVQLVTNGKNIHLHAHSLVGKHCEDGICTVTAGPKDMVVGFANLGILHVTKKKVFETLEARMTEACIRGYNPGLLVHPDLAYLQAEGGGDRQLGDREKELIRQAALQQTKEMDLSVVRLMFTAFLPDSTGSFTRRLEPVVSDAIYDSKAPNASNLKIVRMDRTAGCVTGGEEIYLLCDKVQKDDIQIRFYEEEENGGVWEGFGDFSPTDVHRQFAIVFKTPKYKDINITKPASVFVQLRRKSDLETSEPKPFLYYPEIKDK

Sequence | binding signal [1] | binding signal (GST-Hu-p50)
CCGATTAACATCAGGGATCCCCATGATGTTAATCGGGTCTTGATTCGCTTGACGCTGCTG | 5.06 z-score | 4.35 z-score
CCGATTAACATCAGGGGGGGTTATGATGTTAATCGGGTCTTGATTCGCTTGACGCTGCTG | 4.34 z-score | 4.91 z-score
CCGATTAACATCACGTGTTTCCCTGATGTTAATCGGGTCTTGATTCGCTTGACGCTGCTG | 3.33 z-score | 1.11 z-score
CCGATTAACATCACTTTTTCCCATGATGTTAATCGGGTCTTGATTCGCTTGACGCTGCTG | 4.35 z-score | 3.04 z-score
CCGATTAACATCAATGGGAATTCTGATGTTAATCGGGTCTTGATTCGCTTGACGCTGCTG | 4.57 z-score | 3.4 z-score
CCGATTAACATCAGGGGATGACCTGATGTTAATCGGGTCTTGATTCGCTTGACGCTGCTG | 3.75 z-score | 3.42 z-score
CCGATTAACATCAACGGGAATTCTGATGTTAATCGGGTCTTGATTCGCTTGACGCTGCTG | 5.37 z-score | 3.82 z-score
CCGATTAACATCAAGGATTTCCCTGATGTTAATCGGGTCTTGATTCGCTTGACGCTGCTG | 6.13 z-score | 4.33 z-score
CCGATTAACATCAGGGGGCAAGATGATGTTAATCGGGTCTTGATTCGCTTGACGCTGCTG | 1.92 z-score | 2.2 z-score
CCGATTAACATCAAGGCATTCCCTGATGTTAATCGGGTCTTGATTCGCTTGACGCTGCTG | 2.11 z-score | 1.31 z-score
CCGATTAACATCAGGGATCTACCTGATGTTAATCGGGTCTTGATTCGCTTGACGCTGCTG | 1.74 z-score | 2.74 z-score
CCGATTAACATCACATGGGAAACTGATGTTAATCGGGTCTTGATTCGCTTGACGCTGCTG | 2.7 z-score | 1.26 z-score
CCGATTAACATCAGGAGTACCCCTGATGTTAATCGGGTCTTGATTCGCTTGACGCTGCTG | 2.31 z-score | 2.81 z-score
CCGATTAACATCAGGGGGCGCACTGATGTTAATCGGGTCTTGATTCGCTTGACGCTGCTG | 2.76 z-score | 4.11 z-score
CCGATTAACATCAGATATTTCCCTGATGTTAATCGGGTCTTGATTCGCTTGACGCTGCTG | 5.36 z-score | 3.91 z-score
CCGATTAACATCATAGTCCCATGTGATGTTAATCGGGTCTTGATTCGCTTGACGCTGCTG | 1.82 z-score | 1.34 z-score
CCGATTAACATCAGGGTTTTCCATGATGTTAATCGGGTCTTGATTCGCTTGACGCTGCTG | 1.68 z-score | 2.46 z-score
CCGATTAACATCAAATATACCCATGATGTTAATCGGGTCTTGATTCGCTTGACGCTGCTG | 1.7 z-score | 1.83 z-score
CCGATTAACATCACCAAATTCCCTGATGTTAATCGGGTCTTGATTCGCTTGACGCTGCTG | 6.26 z-score | 4.49 z-score
CCGATTAACATCACATCTTTCCCTGATGTTAATCGGGTCTTGATTCGCTTGACGCTGCTG | 4.65 z-score | 2.43 z-score
CCGATTAACATCACCCAGTTCCCTGATGTTAATCGGGTCTTGATTCGCTTGACGCTGCTG | 1.2 z-score | 1.24 z-score
CCGATTAACATCAAAAAACCCACTGATGTTAATCGGGTCTTGATTCGCTTGACGCTGCTG | 2.84 z-score | 3.37 z-score
CCGATTAACATCACAAACTTCCCTGATGTTAATCGGGTCTTGATTCGCTTGACGCTGCTG | 4.44 z-score | 2.88 z-score
CCGATTAACATCAGGGGGATGTATGATGTTAATCGGGTCTTGATTCGCTTGACGCTGCTG | 5.85 z-score | 4.84 z-score
CCGATTAACATCAAAACAGTCCCTGATGTTAATCGGGTCTTGATTCGCTTGACGCTGCTG | 4.68 z-score | 4.68 z-score

Sequence | binding signal [1] | binding signal (GST-Hu-p50)
CCGATTAACATCAGACTTCCCCATGATGTTAATCGGGTCTTGATTCGCTTGACGCTGCTG | 6.11 z-score | 4.73 z-score
CCGATTAACATCAGGGAATCTCATGATGTTAATCGGGTCTTGATTCGCTTGACGCTGCTG | 3.31 z-score | 2.5 z-score
CCGATTAACATCAAGTCCCCCAATGATGTTAATCGGGTCTTGATTCGCTTGACGCTGCTG | 3.54 z-score | 4.25 z-score
CCGATTAACATCAGGGAAAGGTATGATGTTAATCGGGTCTTGATTCGCTTGACGCTGCTG | 3.34 z-score | 2.11 z-score
CCGATTAACATCAGGGATTCCCATGATGTTAATCGGGTCTTGATTCGCTTGACGCTGCTG | 3.26 z-score | 3.48 z-score
CCGATTAACATCAGGGGAAGGAATGATGTTAATCGGGTCTTGATTCGCTTGACGCTGCTG | 6.09 z-score | 3.5 z-score
CCGATTAACATCAGGAGGCCCCCTGATGTTAATCGGGTCTTGATTCGCTTGACGCTGCTG | 1.79 z-score | 2.78 z-score
CCGATTAACATCAATCGGGAAATTGATGTTAATCGGGTCTTGATTCGCTTGACGCTGCTG | 3.66 z-score | 2.28 z-score
CCGATTAACATCACGGGGGGGACTGATGTTAATCGGGTCTTGATTCGCTTGACGCTGCTG | 4.38 z-score | 4.37 z-score
CCGATTAACATCAGGACACCCCCTGATGTTAATCGGGTCTTGATTCGCTTGACGCTGCTG | 3.79 z-score | 5.24 z-score
CCGATTAACATCAAAACTTCCCATGATGTTAATCGGGTCTTGATTCGCTTGACGCTGCTG | 3.45 z-score | 2.96 z-score
CCGATTAACATCAGGGGGTGTAATGATGTTAATCGGGTCTTGATTCGCTTGACGCTGCTG | 4.19 z-score | 3.98 z-score
CCGATTAACATCAAATTGCCCCCTGATGTTAATCGGGTCTTGATTCGCTTGACGCTGCTG | 4.54 z-score | 4.59 z-score
CCGATTAACATCAGGATCTTCCCTGATGTTAATCGGGTCTTGATTCGCTTGACGCTGCTG | 1.87 z-score | 1.9 z-score
CCGATTAACATCAGGGGAGTATATGATGTTAATCGGGTCTTGATTCGCTTGACGCTGCTG | 4.21 z-score | 3.33 z-score
CCGATTAACATCACATATTTCCCTGATGTTAATCGGGTCTTGATTCGCTTGACGCTGCTG | 5.42 z-score | 3.71 z-score
CCGATTAACATCAAACAGGGAAATGATGTTAATCGGGTCTTGATTCGCTTGACGCTGCTG | 3.74 z-score | 2.36 z-score
CCGATTAACATCAGGGGTTTTGATGATGTTAATCGGGTCTTGATTCGCTTGACGCTGCTG | 3.32 z-score | 3.98 z-score
CCGATTAACATCAATGGGTTTTCTGATGTTAATCGGGTCTTGATTCGCTTGACGCTGCTG | 2.25 z-score | 1.9 z-score
CCGATTAACATCAAGGGAATACCTGATGTTAATCGGGTCTTGATTCGCTTGACGCTGCTG | 4.14 z-score | 2.34 z-score
CCGATTAACATCAGGGGACACCCTGATGTTAATCGGGTCTTGATTCGCTTGACGCTGCTG | 3.12 z-score | 3.82 z-score
CCGATTAACATCAAATAGCCCCCTGATGTTAATCGGGTCTTGATTCGCTTGACGCTGCTG | 3.62 z-score | 4.73 z-score
CCGATTAACATCAGGGAGCCCCCTGATGTTAATCGGGTCTTGATTCGCTTGACGCTGCTG | 3.69 z-score | 5.27 z-score
CCGATTAACATCAAATACTTCCCTGATGTTAATCGGGTCTTGATTCGCTTGACGCTGCTG | 3.4 z-score | 1.98 z-score
CCGATTAACATCAGGGGAGGAAATGATGTTAATCGGGTCTTGATTCGCTTGACGCTGCTG | 4.9 z-score | 3.1 z-score

Sequence | binding signal [1] | binding signal (GST-Hu-p50)
CCGATTAACATCAGGCACCCCCCTGATGTTAATCGGGTCTTGATTCGCTTGACGCTGCTG | 3.18 z-score | 4.38 z-score
CCGATTAACATCAGGAATATACCTGATGTTAATCGGGTCTTGATTCGCTTGACGCTGCTG | 1.48 z-score | 1.06 z-score
CCGATTAACATCATGGTGGTACCTGATGTTAATCGGGTCTTGATTCGCTTGACGCTGCTG | 1.05 z-score | 1.07 z-score
CCGATTAACATCAATATTTACCCTGATGTTAATCGGGTCTTGATTCGCTTGACGCTGCTG | 5.12 z-score | 3.16 z-score
CCGATTAACATCAGGGAATCCTATGATGTTAATCGGGTCTTGATTCGCTTGACGCTGCTG | 4.4 z-score | 2.72 z-score
CCGATTAACATCAGGGAATTCCATGATGTTAATCGGGTCTTGATTCGCTTGACGCTGCTG | 5.22 z-score | 4.7 z-score
CCGATTAACATCACCAAAACCCCTGATGTTAATCGGGTCTTGATTCGCTTGACGCTGCTG | 4.14 z-score | 4.83 z-score
CCGATTAACATCAGGTATTCCCATGATGTTAATCGGGTCTTGATTCGCTTGACGCTGCTG | 2.85 z-score | 1.73 z-score
CCGATTAACATCAGAATTCCCACTGATGTTAATCGGGTCTTGATTCGCTTGACGCTGCTG | 3.68 z-score | 3.3 z-score
CCGATTAACATCAGAATATTCCCTGATGTTAATCGGGTCTTGATTCGCTTGACGCTGCTG | 5.76 z-score | 3.75 z-score
CCGATTAACATCAGGGATTTACCTGATGTTAATCGGGTCTTGATTCGCTTGACGCTGCTG | 5.26 z-score | 4.74 z-score
CCGATTAACATCATGTTGGGAAATGATGTTAATCGGGTCTTGATTCGCTTGACGCTGCTG | 2.11 z-score | 1.47 z-score
CCGATTAACATCACTTTCCCAAATGATGTTAATCGGGTCTTGATTCGCTTGACGCTGCTG | 3.07 z-score | 1.67 z-score
CCGATTAACATCAGGGGAGTTAATGATGTTAATCGGGTCTTGATTCGCTTGACGCTGCTG | 4.74 z-score | 3.74 z-score
CCGATTAACATCACGGGACTTCCTGATGTTAATCGGGTCTTGATTCGCTTGACGCTGCTG | 4.98 z-score | 4.6 z-score
CCGATTAACATCAGGTAATTCCATGATGTTAATCGGGTCTTGATTCGCTTGACGCTGCTG | 3.72 z-score | 2.14 z-score
CCGATTAACATCAATAAATACCCTGATGTTAATCGGGTCTTGATTCGCTTGACGCTGCTG | 6.32 z-score | 5.25 z-score
CCGATTAACATCACATTCTCCCCTGATGTTAATCGGGTCTTGATTCGCTTGACGCTGCTG | 5.45 z-score | 3.4 z-score
CCGATTAACATCACACACCCCCCTGATGTTAATCGGGTCTTGATTCGCTTGACGCTGCTG | 3.65 z-score | 3.63 z-score
CCGATTAACATCAAAACAGCCCCTGATGTTAATCGGGTCTTGATTCGCTTGACGCTGCTG | 3.68 z-score | 4.54 z-score
CCGATTAACATCAGGAACTACCCTGATGTTAATCGGGTCTTGATTCGCTTGACGCTGCTG | 2.02 z-score | 2.58 z-score
CCGATTAACATCAGGGGGGGACCTGATGTTAATCGGGTCTTGATTCGCTTGACGCTGCTG | 3.87 z-score | 3.99 z-score
CCGATTAACATCACGGGTTTTTCTGATGTTAATCGGGTCTTGATTCGCTTGACGCTGCTG | 3.59 z-score | 3.63 z-score
